According to PubChem BioAssay (NCI):
This is part of a sample that, as a whole, favours compounds with a hit. Of some 83,000 tested, about 20% had one in any assay.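 The test compound was applied at a single concentration to cells in 96-well plates for 48 hours, and percent growth was recorded.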 The source made the active and inactive calls. How the source made its calls: active means growth percent below 10; inactive means the rest.

Tests used:
Experiment in all cases: NCI-60 one-dose screen, 48 h (100 = growth as untreated, 0 = no growth, -100 = all killed)
Conditions in all cases: 10 µM unless noted
[1] = test system: DU-145 prostate
[2] = test system: K-562 leukemia
[3] = test system: MALME-3M melanoma
[4] = test system: MDA-MB-231 breast
[5] = test system: RXF 393 renal
[6] = test system: SF-268 CNS
[7] = test system: SF-295 CNS
[8] = test system: SF-539 CNS
[9] = test system: UACC-257 melanoma
[10] = test system: M14 melanoma
[11] = test system: HCT-15 colon
[12] = test system: HT29 colon
[13] = test system: SNB-75 CNS
[14] = test system: SNB-19 CNS
[15] = test system: U251 CNS
[16] = test system: PC-3 prostate
[17] = test system: SK-MEL-5 melanoma
[18] = test system: UACC-62 melanoma
[19] = test system: LOX IMVI melanoma

Measured: growth

COc1cc(C2CC(c3ccc(Nc4ccnc5cc(Cl)ccc45)cc3)=NN2c2ccccc2)cc(OC)c1OC (centres undefined)
inactive: [1] 79.1% | [2] 19.1% | [3] 45.6% | [4] 77.5% | [5] 76.3% | [6] 70.6% | [7] 57.7% | [8] 77% | [9] 84.7% | [10] 55.5% | [11] 45.5% | [12] 44.2% | [13] 72.6% | [14] 79.7% | [15] 60.5% | [16] 60.8% | [17] 49.5% | [18] 49.9% | [19] 58.7%

COc1ccc(C2C3CCc4ccccc4C3=NN2C(=O)c2cc(OC)c(OC)c(OC)c2)cc1O (centres undefined)
inactive: [1] 111% | [2] 52.7% | [3] 77.2% | [4] 103% | [5] 56.8% | [6] 105% | [7] 91.2% | [8] 101% | [9] 110% | [10] 101% | [11] 109% | [12] 104% | [13] 89.4% | [14] 109% | [15] 108% | [16] 92.2% | [17] 104% | [18] 105% | [19] 94.6%

O=C(OCc1ccc2c(Cl)cc(Cl)c(O)c2n1)c1cc2ccccc2[nH]1
active: [1] -94.5% | [2] -5.38% | [3] -77.7% | [4] -78.3% | [5] -94.9% | [6] -80.4% | [8] -91.1% | [9] -72.4% | [10] -69.7% | [11] -50.2% | [12] -81.1% | [13] -94.8% | [15] -92.6% | [16] -79.8% | [17] -97.6% | [18] -70.7% | [19] -91.2%
inactive: [7] 64.3% | [14] 34.8%

C=C(C)[C@@H]1CC[C@]2(C)[C@H](CC=C3[C@@H]4C[C@](C)(C(=O)N5CCN(C)CC5)CC[C@]4(C)CC[C@]32C)[C@@]1(C)CCC#N
inactive: [1] 88.3% | [2] 23.4% | [3] 77% | [4] 85.9% | [5] 84.9% | [6] 72.5% | [7] 95% | [8] 70.2% | [9] 51.4% | [10] 66.6% | [11] 38.2% | [12] 33.2% | [13] 79.1% | [14] 89.4% | [15] 50% | [16] 30.6% | [17] 18.9% | [18] 53.5% | [19] 47.6%

COc1ccc(-c2oc(=O)ccc2-c2cc(OC)c(OC)c(OC)c2)cc1F
inactive: [1] 109% | [2] 26.7% | [3] 68.9% | [4] 77.3% | [5] 90.9% | [6] 95.3% | [7] 62.4% | [8] 80.4% | [9] 66.4% | [10] 60.8% | [11] 68.2% | [12] 44.4% | [13] 106% | [14] 92.1% | [15] 81.9% | [16] 66.4% | [17] 66.5% | [18] 53.6% | [19] 67.4%

COc1ccc2[nH]c(C(=O)OCc3ccc4cccc(O)c4n3)cc2c1
inactive: [7] 73.7% | [14] 50.8% | [15] 22.1%
active: [1] -91.8% | [2] -3.39% | [3] -76.2% | [4] -70.8% | [5] -92.2% | [6] -65.6% | [8] -92.7% | [9] -70.7% | [10] -75.6% | [11] -43.8% | [12] -73.1% | [13] -29.1% | [16] -55.7% | [17] -56.9% | [18] -81% | [19] -89.1%

COc1ccc(NC(=O)/C=C/c2ccc(Cl)c(Cl)c2)cn1
inactive: [1] 96.7% | [2] 58% | [3] 92% | [4] 95% | [5] 89.4% | [6] 95.7% | [7] 84.5% | [8] 98.2% | [9] 79.9% | [10] 95.9% | [11] 51.6% | [12] 93.5% | [13] 102% | [14] 91.2% | [15] 87.4% | [16] 74.3% | [17] 71.4% | [18] 77.6% | [19] 93.6%

COc1cc2nccc(Oc3ccc(NC(=O)C4(C(=O)Nc5ccc(F)cc5)CC4)cc3)c2cc1O
inactive: [1] 77.7% | [3] 64% | [4] 71% | [5] 58.5% | [6] 65.8% | [7] 35.2% | [8] 24.5% | [9] 71.5% | [10] 49.5% | [11] 61.8% | [12] 95.1% | [13] 34% | [14] 82% | [15] 66% | [16] 57.1% | [17] 66.4% | [18] 34.8% | [19] 39.8%
active: [2] 9.3%

CS(=O)(=O)Nc1cc(-c2cc3ncc(C#N)c(Nc4ccc(Oc5ccccc5)c(Cl)c4)c3s2)cnc1Cl
inactive: [1] 48.1% | [2] 51.5% | [3] 74.5% | [4] 45.3% | [5] 15.9% | [6] 52.8% | [7] 38.4% | [8] 57.8% | [9] 68.2% | [10] 50.1% | [11] 37.2% | [12] 57.6% | [13] 39.2% | [14] 62.8% | [15] 44.6% | [16] 45.5% | [17] 52.5% | [18] 22% | [19] 25.9%

CC[C@H](Nc1nc(N)nc(N)c1Cl)c1nc2cccc(NCc3ccc(C(=O)NO)cc3)c2c(=O)n1-c1ccccc1
active: [1] -0.88% | [2] 3.11% | [4] -10.8% | [5] -52.5% | [6] 4.81% | [8] -74.2% | [9] -0.0784% | [10] -13% | [12] 6.69% | [13] -3.96% | [14] 7.79% | [15] -65.6% | [16] -57.2% | [17] -26.3% | [18] -56.8% | [19] -86.2%
inactive: [3] 20.2% | [7] 13.2% | [11] 40.9%

F
active: [3] -28.9% [6.87 mM] | [4] 5.12% [6.87 mM] | [7] 2.46% [6.87 mM] | [8] -13% [6.87 mM] | [9] 0.483% [6.87 mM] | [10] -23.4% [6.87 mM] | [12] 1.64% [6.87 mM] | [17] -66.1% [6.87 mM] | [18] -74.4% [6.87 mM] | [19] 1.06% [6.87 mM]
inactive: [1] 49.5% [6.87 mM] | [2] 60.9% [6.87 mM] | [5] 23.9% [6.87 mM] | [6] 40.9% [6.87 mM] | [11] 57.4% [6.87 mM] | [13] 11.4% [6.87 mM] | [14] 41.2% [6.87 mM] | [15] 17% [6.87 mM] | [16] 33% [6.87 mM]

CN1CCN(Cc2ccc(NC(=O)c3cnc(F)c(C#Cc4cnc(N)c5ncccc45)c3)cc2C(F)(F)F)CC1
inactive: [1] 30.5% | [6] 28.6% | [7] 48.2% | [9] 13.5% | [11] 14.9% | [13] 32.7% | [14] 52.8% | [15] 20.8% | [16] 29.9%
active: [2] 1.55% | [3] -43.1% | [4] -25.7% | [5] -0.985% | [8] 9.63% | [10] -56.4% | [12] 6.84% | [17] 8.81% | [18] -4.67% | [19] 1.54%

O=C1Cc2c([nH]c3ccc([N+](=O)[O-])cc23)-c2ccccc2N1
inactive: [4] 29.6% | [5] 16% | [6] 10.8% | [7] 18.7% | [9] 17.3% | [10] 16.8% | [14] 20.8% | [18] 11.4%
active: [1] 4.56% | [2] 3.25% | [3] 8.75% | [8] -37% | [11] 5.02% | [12] 4.95% | [13] -7.52% | [15] 8.97% | [16] 9.61% | [17] -47.2% | [19] 9.02%

COc1ccc(-c2cn(-c3cccc(C(=O)/C=C/c4ccc(O)c(OC)c4)c3)c(=O)[nH]2)cc1
active: [1] 6.8% | [5] -60.9% | [11] 8.88% | [12] -21.6% | [13] 1.36% | [15] 4.66% | [19] -13.9%
inactive: [2] 25.7% | [3] 72.5% | [4] 38.9% | [6] 19.1% | [7] 15.2% | [8] 10.5% | [9] 40.3% | [10] 51% | [14] 67.4% | [16] 20.2% | [17] 22.7% | [18] 40.8%

Oc1c(C(c2ccc(F)cc2)N2CCCCC2)ccc2cncnc12 (centres undefined)
inactive: [1] 23.3% | [2] 10.4% | [4] 14.4% | [5] 31.1% | [6] 20.9% | [8] 13.9% | [10] 15.7% | [11] 26% | [12] 13.5% | [14] 11.1% | [16] 10.6%
active: [3] 3.63% | [7] -1.59% | [9] 0.316% | [13] 7.45% | [15] 1.52% | [17] -19.7% | [18] -0.545% | [19] 7.17%

Cc1cc(C)c2c(n1)sc1c(Nc3ccc(OCc4ccccc4)cc3)ncnc12
inactive: [1] 104% | [2] 95.2% | [3] 88.6% | [4] 109% | [5] 104% | [6] 101% | [7] 101% | [8] 107% | [9] 106% | [10] 108% | [11] 100% | [12] 103% | [13] 108% | [14] 101% | [15] 98.4% | [16] 96.2% | [17] 104% | [18] 105% | [19] 91.7%
